G9a block: G9a (human) methyltransferase inhibition. Q96KQ7. G9a H3K9 monomethylation, AlphaScreen, 2 h. Potency, µM (doses to about 102 µM), for inactives: at the top dose activity, negative = inhibition, hits mostly inhibitors. 350,000 compounds, 8.8% hits. AID 504332; note: potency is the fitted concentration of half-maximal effect; % is set by controls: 0 for no effect and ±100 for the full control effect; nearly all actives have a fitted effect of over 75% in size
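Compounds were preincubated with 20 nM G9a for 15 min, after which biotinylated H3K9 peptide (500 nM) and SAM (20 uM) started a 2 h room-temperature reaction. Monomethylated product was quantified by antibody-based AlphaScreen chemiluminescence.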
Six1-Eya2 inh: inhibitors of human Six1/Eya2 interaction; 360,000 compounds, 0.56% hits; AlphaScreen GST-Six1/His-Eya2 binding, biochemical; hits give low values; activity change, % (test concentration not listed); Q15475+O00167; AID 651725; in the data active = activity change below about -65%; inconclusive = mostly about -30% to -63%; note: % is set by controls: 0 for no effect and ±100 for the full control effect
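AlphaScreen with GST-Six1 and His-Eya2 (5X mix: 250 nM and 500 nM), glutathione donor and nickel acceptor beads; buffer 50 mM Tris pH 8.0, 300 mM NaCl, 1 mM TCEP; 1 h at 37 C in the dark.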
JMJD2A Tudor: JMJD2A Tudor domain (human) inhibition; AID 504339; 390,000 compounds, 4.4% hits; AlphaScreen JMJD2A-Tudor / H3K4me3 peptide binding; Potency, µM (doses to about 114 µM), for the others: top-dose activity change, negative = inhibition, usual class: inhibitors; O75164; note: potency is the fitted concentration of half-maximal effect; % is set by controls: 0 for no effect and ±100 for the full control effect; nearly all actives have a fitted effect of over 50% in size
Target sequence (O75164 whole entry, looked up, the tested form may be a part): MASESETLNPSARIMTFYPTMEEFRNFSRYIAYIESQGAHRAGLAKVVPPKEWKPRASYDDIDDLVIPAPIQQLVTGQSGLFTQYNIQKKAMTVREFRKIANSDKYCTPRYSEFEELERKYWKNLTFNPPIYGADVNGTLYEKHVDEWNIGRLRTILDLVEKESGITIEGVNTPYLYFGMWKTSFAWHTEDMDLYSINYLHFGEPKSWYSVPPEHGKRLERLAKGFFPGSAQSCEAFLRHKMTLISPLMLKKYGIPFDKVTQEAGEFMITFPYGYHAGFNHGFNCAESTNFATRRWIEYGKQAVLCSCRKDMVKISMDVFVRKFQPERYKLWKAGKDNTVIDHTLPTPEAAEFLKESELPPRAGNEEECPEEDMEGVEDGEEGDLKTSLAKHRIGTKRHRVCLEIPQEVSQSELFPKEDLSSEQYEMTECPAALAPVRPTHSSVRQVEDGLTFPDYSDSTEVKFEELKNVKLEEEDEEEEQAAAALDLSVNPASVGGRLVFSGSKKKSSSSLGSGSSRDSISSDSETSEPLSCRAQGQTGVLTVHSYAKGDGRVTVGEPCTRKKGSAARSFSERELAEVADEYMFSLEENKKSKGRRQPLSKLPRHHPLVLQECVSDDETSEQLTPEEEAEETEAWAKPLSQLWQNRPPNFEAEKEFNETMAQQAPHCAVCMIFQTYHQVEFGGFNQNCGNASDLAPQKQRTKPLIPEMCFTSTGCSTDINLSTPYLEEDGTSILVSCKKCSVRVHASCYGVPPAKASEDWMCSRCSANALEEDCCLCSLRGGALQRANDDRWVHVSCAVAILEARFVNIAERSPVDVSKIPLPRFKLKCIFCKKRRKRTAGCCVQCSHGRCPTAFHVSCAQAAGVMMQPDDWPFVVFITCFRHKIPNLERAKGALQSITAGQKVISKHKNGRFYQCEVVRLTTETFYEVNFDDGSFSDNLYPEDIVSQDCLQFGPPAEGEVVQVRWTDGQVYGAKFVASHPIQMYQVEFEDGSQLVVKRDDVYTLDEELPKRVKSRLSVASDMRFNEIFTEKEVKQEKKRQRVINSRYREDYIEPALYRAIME
HP1b chromo inh: blocks HP1-beta chromodomain binding to methylated histone tails; P83916; AID 540317; AlphaScreen HP1-beta / biotin-H3K9me3 peptide binding; Potency, µM (series often up to 114 µM), for inactives: at the top dose activity change, negative = inhibition, usual class: inhibitors; 390,000 compounds, 0.56% hits; note: potency is the fitted concentration of half-maximal effect; nearly all actives have a fitted effect of over 70% in size
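HP1-beta protein (50 nM final) preincubated 30 min at room temperature with biotinylated H3(1-18)K9me3 peptide (50 nM) in PBS pH 7.4, 0.01% Tween-20, then compound added for 30 min. AlphaScreen streptavidin donor/nickel chelate acceptor beads (10 ug/mL final), 30 min dark, luminescence read.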
CtBP-E1A blk: blocks the CtBP interaction with E1A; activity change, % (test concentration not listed); 340,000 compounds, 0.49% hits; AlphaScreen GST-E1A/His-CtBP binding, 1536-well; hits give low values; in the data active = activity change below about -65%; inconclusive = mostly about -30% to -63%; note: % is set by controls: 0 for no effect and ±100 for the full control effect
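GST-E1A and His-tagged CtBP (125 nM each as 5X stock) were preincubated with pin-transferred compound for 2 h at 37 °C in the dark, then glutathione donor and nickel acceptor beads were added for 1 h before AlphaScreen reading.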
BAZ2B block: blocks human BAZ2B | Potency, µM (doses to about 114 µM), for the others: at the top dose activity change, negative = inhibition, most hits filed as inhibitors | AlphaScreen BAZ2B-H3K14Ac peptide displacement | Q9UIF8 | AID 504333 | 360,000 compounds, 4.4% hits; note: potency is the fitted concentration of half-maximal effect; % is set by controls: 0 for no effect and ±100 for the full control effect; nearly all actives have a fitted effect of over 60% in size
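AlphaScreen displacement of biotin-H3(5-23)K14Ac peptide (50 nM final) from BAZ2B (50 nM final) in PBS pH 7.4, 0.01% Tween-20; complex preformed 30 min RT, then compounds (top 110 uM) 30 min RT, beads 20 min dark.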
* = called active by the depositor; ? = inconclusive; nt = no result given; [ ] = dose if it differs, or a comment. An excerpt weighted towards active compounds, which were near 10% of everything screened. Unless noted, calls come from the whole dose curve; as a rule, active = well fitted inhibition curve with a large enough effect; inconclusive = small, poorly fitted or top-dose-only effect; inactive = no such curve, though single readings can be large or run the other way.

SMILES	G9a block	Six1-Eya2 inh	JMJD2A Tudor	HP1b chromo inh	CtBP-E1A blk	BAZ2B block
CNS(=O)(=O)c1cccc(C(=O)OCC(=O)c2ccc(S(=O)(=O)N3CCCCC3)cc2)c1	28µM*	6	-14%	41%	3	-34%
O=[N+]([O-])c1cc(Br)c2nsnc2c1N1CCOCC1	nt	?	40µM*	20µM*	?	32µM*
COc1ccc(C(=O)N/N=C/C(=O)c2ccccc2)cc1	27%	-11	-18%	33%	-8	-9%
Cc1ccc(/C(O)=C2\C(=O)C(=O)N(CCc3c[nH]c4ccccc34)C2c2cccnc2)cc1 (stereo not drawn)	50µM*	-5	?	7%	-6	-4%
S=C(Nc1ccc2nc(-c3ccccn3)c(-c3ccccn3)nc2c1)N1CCCCCC1	20µM*	4	-2%	57%	-2	-1%
O=C1/C(=C/c2ccc(F)cc2)SC(=S)N1CC(=O)N1CCCCC1c1cccnc1 (stereo not drawn)	40µM*	15	?	21%	nt	?
N#C/C(=C\N1CCN(Cc2ccc3c(c2)OCO3)CC1)c1nc2ccccc2s1	40µM*	?	?	-9%	-22	-5%
CCOc1cc(/C=N/NS(=O)(=O)c2ccccc2)ccc1OS(=O)(=O)c1ccc(C)cc1	11µM*	-15	-17%	26%	-18	-11%
Cc1cccc(NC(=O)CN(C2=NC3CS(=O)(=O)CC3S2)c2ccccc2F)c1 (stereo not drawn)	21%	3	-7%	40%	5	-5%
Cc1ccc(CNC(=O)CCCc2c[nH]c3ccccc23)cc1	-4%	-4	?	-17%	0	-35%
O=C(CN1CCOCC1)Nc1ccc(Br)cc1	16%	3	2%	41%	10	-2%
CCN(CC)CCN1C(=O)C(=O)/C(=C(/O)c2ccc(C)cc2)C1c1ccncc1 (stereo not drawn)	2%[12.7 µM]	nt	nt	nt	nt	12%
O=C(Nc1ccc(-n2nncc2-c2ccco2)cc1)c1ccc(F)cc1	50µM*	-2	?	?	-16	?
CSC1=NC(C)(C)C=C(/C=C/c2ccc(Cl)cc2Cl)N1	50µM*	-9	?	?	0	?
COc1cc(NS(=O)(=O)c2ccc(N/C=C(\C=O)c3nc4ccccc4o3)cc2)nc(OC)n1	35µM*	-27	79µM*	6%	-15	79µM*
Cc1cc(Nc2ccccc2)n(CCOC(=O)COc2ccccc2)n1	?	4	-15%	27%	0	-36%
COc1ccc(N(C(=O)c2ccccc2F)S(=O)(=O)c2ccc3c(c2)n(C)c(=O)n3C)cc1	-1%[59 µM]	nt	-15%	28%	nt	-3%
O=C(O)CCCN1C(=O)/C(=C\C(Cl)=C\c2ccccc2)SC1=S	14µM*	-15	50µM*	?	-6	50µM*
O=C(/C=C/c1ccccc1Cl)Nc1ccncc1	50µM*	1	-26%	25%	-16	-36%
O=C(NC(=S)NN1CCCCC1c1cccnc1)c1ccc(Cl)cc1Cl (stereo not drawn)	71µM*	-6	-24%	23%	-6	-4%
CCOC(=O)c1cnc(SC2CC(=O)N(c3ccccc3)C2=O)nc1N (stereo not drawn)	?	-1	3%	46%	0	5%
CCN(Cc1cc(=O)n2ccsc2n1)Cc1nc2cc(OC)c(OC)cc2c(=O)[nH]1	13µM*	9	-7%[11.4 µM]	11%	23	3%
COc1c(O)ccc(/C=C(\C#N)c2nc3ccccc3[nH]2)c1[N+](=O)[O-]	7.9µM*	-11	?	?	4	40µM*
COc1ccc(OC)c(C(c2nnnn2CCc2ccccc2)N2CCN(c3ccccc3)CC2)c1 (stereo not drawn)	-11%	?	-35%	-18%	-23	-38%
CN(CC(=O)Nc1ccc(Cl)c(C(F)(F)F)c1)C(=O)c1ccc2c(c1)OCCO2	3%	-8	-8%	28%	6	10%
SMILES	G9a block	Six1-Eya2 inh	JMJD2A Tudor	HP1b chromo inh	CtBP-E1A blk	BAZ2B block
Cc1cc(Br)ccc1NC(=O)c1sc2nc3n(c(=O)c2c1C)CCCC3	13µM*	nt	79µM*	68%	nt	18µM*
CCCCOC(=O)Nc1ccc(S(=O)(=O)Nc2cc(C)nc(C)n2)cc1	11%[59 µM]	1	-15%	27%	-2	12%
COc1cc([N+](=O)[O-])ccc1NC(=O)CN1CCc2cc(OC)c(OC)cc2C1	28µM*	-25	-35%	-17%	-26	-35%
CCOc1ccc(CN2CCN(c3ncnc4scc(-c5ccccc5)c34)CC2)cc1	7%	0	?	-17%	6	-11%
Cc1ccc(C)n1-c1cccc(S(=O)(=O)N2CCOCC2)c1	20%[59 µM]	-4	-14%	26%	-2	-30%
CN(C)S(=O)(=O)c1cccc(NC(=O)COC(=O)/C=C/c2ccco2)c1	?	-3	?	?	0	?
CCOC(=O)N1CCN(C(=O)c2ccc(CSc3ccc(Cl)cc3)cc2)CC1	-3%	-5	45µM*	-8%	-1	-20%
Cc1ccc2c(=O)cc(C(=O)NC3CCS(=O)(=O)C3)oc2c1C (stereo not drawn)	-2%	-1	-24%	31%	1	-13%
CC(=O)c1ccc(NC(=O)C2=CC(c3cccs3)=NS(=O)(=O)N2C)cc1	-22%	-8	?	1%	-3	-36%
Fc1ccc(OCCCCCn2ccnc2)cc1	13%	-7	-18%	18%	-9	-26%
CC1(C2CCC3(C)OC3C2)CO1 (stereo not drawn)	nt	1	-10%	27%	0	nt
c1ccc(N=NC2=NN(c3ccccc3)CS2)cc1	nt	-77*	nt	nt	?	nt
COc1cc([N+](=O)[O-])ccc1-c1ccc(/C=C2\C(=O)ON=C2c2ccccc2)o1	nt	-7	?	-28%[57 µM]	nt	nt
CCOC(=O)N1CCC(c2[nH][nH]c(=O)c2C)CC1	40µM*	1	-19%	33%	9	1%
COc1cc(/C=C2\SC(=S)N(NS(=O)(=O)c3ccccc3)C2=O)cc(OC)c1OC	?	-22	?	-14%	-19	?
CCCCn1c(=O)[nH]c(=O)c2c1nc(-c1ccc(-c3ccccc3)cc1)n2C	40µM*	22	-7%	49%	6	1%
COc1cc([N+](=O)[O-])c(N2CCOCC2)c([N+](=O)[O-])c1OC	?	-10	-22%	0%	-7	?
O=C(O)CSc1ncnc2c1sc1nc(-c3ccccc3)c3c(c12)CCC3	40µM*	-14	50µM*	-34%[57 µM]	nt	50µM*

Assay outcomes: PubChem, National Center for Advancing Translational Sciences (NCATS)
